The source of these data is PubChem BioAssay AID1688 (National Center for Advancing Translational Sciences (NCATS), 2009).

Structures are written as SMILES. In all, about 220,000 compounds went through this assay and about 2,400 (1.1%) were called active. Where a call stands in place of a potency, no number is given. Inconclusive results (about 7%) are left out. The sample holds actives, similar compounds and a random draw of the others, so the mix is not that of the screen. Calls follow the shape of the dose curve; as a rule, active = well fitted inhibition curve with a large enough effect; inconclusive = small, poorly fitted or top-dose-only effect, or effect the other way; inactive = no such curve, though single readings can be large or run the other way.

The assay in a line: qHTS Multiplex Assay to Identify Dual Action Probes in a Cell Model of Huntington: Aggregate Formation (GFP). Also: nearly all actives have a fitted effect of over 60% in size. The settings on record: PC12 HttQ103-GFP aggregates, Acumen cytometry, 40 h; series mostly up to 9.22 µM. The source says:
NIH Chemical Genomics Center [NCGC]
NIH Molecular Libraries Probe Production centers Network [MLPCN]
Assay Submitter (PI): Wei Zheng
Huntington's disease is a neurodegenerative disorder caused by a trinucleotide repeat expansion in Exon 1 of the Huntingtin gene. The CAG trinucleotide encodes glutamine and polyglutamine expansions cause cell death in selective areas of the brain. Huntington polyglutamine repeats have the tendency to form aggregates which are observable in later stages of the disease. The exact nature of the aggregates, whether toxic, protective, or insignificant, is unclear.
A stable PC12 cell line containing a gene fusion of Exon 1 of the Huntingtin gene linked to GFP under the control of the inducible ecdysone promoter were used as the cell-based model of Huntington Disease for high throughput screening. Exon 1 of the Huntingtin gene contained an expansion of 103 polyglutamines (Q103) which, when expressed, caused cell death and distinct, bright GFP aggregates. The amount of cell death and the size and intensity of GFP aggregates increased over time and induction level. The cell death were quantified with a measurement of ATP content in the cells. A maximal 40-50% of cell death was observed when the Huntington gene was induced in this cell line.
We optimized this assay in a homogeneous 1536 well format. A quantitative high throughput screen (qHTS) was conducted on the PC12 cells which were induced to express the toxic fusion construct. Small molecules which reduced aggregate formation were identified bu using a laser scanning cytometer calibrated to detect the aggregates in cell lysates.
PC12 cells stably containing a construct with an ecdysone inducible promoter expressing GFP fused to the exon 1 of HTTQ103 (Huntington protein which containing a 103 ployglutamine expansion) were used.
NCGC Assay Protocol Summary:
Sequence, Parameter, Description
1, Reagent, 5 uL 1500 cells/well 1536 TC treated White clear bottom plate
2, Compound, 23 nL Tebufenozide inducer (100 nM final) to all columns
3, Compound, 23 nL 40 uM to 0.5 nM Libraries
5, Reagent, 5 ul ATPLite cell death assay reagent
6, Detector, Aggregate quantitation by Acumen Explorer
Media consisted of phenol red free DMEM + 5% equine serum (Hyclone # SH30072.03 ), 5% supplemented Bovine Calf Serum (Hyclone # SH30074.03 ), 1x pen/strep, no G418
Acumen Explorer was used to quantitate GFP aggregates using the following criteria: […] laser excitation, 500-530 nm emission, the PMT was set at a voltage of 450 volts, and objects ranging in size of […] in size having a signal of 6 STDEV above background were collected.
Control columns: 1 = DMSO, 2= 2 uM teb dilns (1:1), 4 = 100 nM Teb inducer. Sample columns received 100 nM Teb.
In general terms: Quantitative high-throughput screening tests each substance at several concentrations.
As to `COc1ccc(C(=O)Nc2ccc(S(=O)(=O)NC(C)C)cc2)cc1`, the Potency result is “inactive”.
Take `CN1CCN(c2nc(Nc3ccc(O)cc3)nc3ccccc23)CC1`: the Potency result was “inactive”.
Regarding `CCn1c(SCc2ccc(C)cc2)nnc1-c1nn(-c2ccccc2)ccc1=O`, the Potency result is “inactive”.
The result for `COC(=O)c1cc(S(=O)(=O)N2CCC(C(N)=O)CC2)oc1C` reads “inactive”; that for `C=CCSc1nc(N)cc(=O)[nH]1`, “inactive”; that for `CCN1/C(=C/c2ccc3ccc(C)cc3[n+]2CC)Sc2ccccc21`, 7.94 µM (active).
The value for `O=C(Nc1cccc(C(F)(F)F)c1)c1cnccn1` was “inactive”; that for `OCC(CO)NC1C[C@](O)(CO)[C@@H](O)[C@H](O)[C@H]1O` (stereo partly specified) was “inactive”; that for `Cc1c(C(=O)OC(C)C)sc(NC(=O)c2cccnc2)c1C#N` was 11.2 µM (active).
Consider `O=C(CSc1nc2ccccc2[nH]1)c1cccs1`, for which the Potency result is “inactive”.
The value for `O=C(CCCO)N/N=C/c1cc(Br)ccc1O` was 7.94 µM (active); that for `CCOC(=O)c1c(C)oc(C)c(C(=O)OCC)c1=O` was “inactive”.
The result for `Cc1c(CCC(=O)O)c(=O)oc2cc3occ(-c4ccccc4)c3cc12` reads “inactive”; that for `O=C(CNC(=O)C(c1ccccc1)c1ccccc1)N/N=C\c1ccc2c(c1)OCO2`, “inactive”; that for `COc1cc2c(cc1OC)[C@@H](Cc1cc(OC)c(OC)c(OC)c1)[N+](C)(CCCOC(=O)CC/C=C/CCC(=O)OCCC[N+]1(C)CCc3cc(OC)c(OC)cc3[C@H]1Cc1cc(OC)c(OC)c(OC)c1)CC2` (stereo partly specified), “inactive”.
As to `CC(=O)Nc1ccc(/C=C/C(=O)c2ccccc2)cc1`, the Potency entry was “inactive”.
Turning to `COc1ccc(Cc2nnc(N/N=C/c3ccccc3O)[nH]c2=O)cc1OC`, the Potency was 1.26 µM (active).
Turning to `Cc1cccc(Cn2c(N3CCN(c4ccccc4)CC3)nc3c2c(=O)n(C)c(=O)n3C)c1`, the Potency entry was “inactive”.
The result for `O=C(O)CCC(=O)Nc1nc2ccc([N+](=O)[O-])cc2s1` reads “inactive”.
For the molecule `CCNC(=S)N1CCN(C(=O)c2ccco2)CC1`, the Potency entry is “inactive”.
The value for `O=c1c2ccccc2nc2n1C(CSCc1ccccc1)CS2` (stereo unspecified) was 11.2 µM (active); that for `Cc1[nH]c2ccccc2c1C(=O)COC(=O)C(C)C` was “inactive”.
Take `O=C(O)CC1=C(Nc2ccccc2)C(=O)N(c2ccccc2)C1c1ccc(Cl)cc1` (stereo unspecified): the Potency result is “inactive”.
The value for `CN(CC(O)COc1ccc(S(=O)(=O)N2CCOCC2)cc1Cl)C1CCCCC1` (stereo unspecified) was “inactive”; that for `COC(=O)C(C)Sc1nc2c(c(=O)n(C)c(=O)n2C)n1Cc1cccc(C)c1` (stereo unspecified) was 28.2 µM (active).
The value for `CC1(C)CC(=O)c2ccc(O)cc2O1` was “inactive”; that for `CC(=O)COc1ccc2c(-c3ccccc3)cc(=O)oc2c1` was “inactive”; that for `NCCCCC(N)C(=O)O` (stereo unspecified) was “inactive”.
With `COc1ccc(-n2c(C)cc(C(=O)CSc3nnc(-c4cccs4)o3)c2C)cc1`, the Potency was 7.94 µM (active).
Regarding `Cc1ccccc1Nc1c(-c2ccccc2)nc2ncccn12`, the Potency result was “inactive”.
Regarding `Cc1c(Cl)c([N+](=O)[O-])nn1CCCC(=O)Nc1cc(Cl)ccc1Cl`, the Potency result is “inactive”.
The result for `COc1ccc(-c2nnc(SCC(=O)c3cccs3)o2)c(OC)c1` reads “inactive”; that for `COc1ccc(C2(C#N)CCC(C(=O)O)CC2)cc1OC1CCCC1` (stereo unspecified), “inactive”.
The value for `COc1cc(/C=N/Nc2nc3ccccc3s2)ccc1O` was “inactive”; that for `COC(=O)C1=C(C)N(C)C(=S)NC1c1ccccc1` (stereo unspecified) was 3.16 µM (active); that for `O=[N+]([O-])C(=c1ccc2c(c1)N1C3=C(CCCC3)CC3CCCCC31N=2)[N+](=O)[O-]` (stereo unspecified) was “inactive”.
Consider `O=C(Nc1cc(C(F)(F)F)ccc1Cl)c1cc(C2CC2)on1`, for which the Potency entry is “inactive”.
The result for `COc1ccc(-c2[nH]ncc2/C=N/NC(=O)c2cc(Br)ccc2O)c(OC)c1` reads “inactive”; that for `COc1ccc(NS(=O)(=O)c2ccc(NC(=S)NC(=O)CC(C)C)cc2)cc1`, 22.4 µM (active).
The value for `Nn1c(SCc2ccccc2)nnc1C1CCCCC1` was “inactive”; that for `CCOC(=O)C1C(c2ccc(OC)c(OC)c2)c2c([nH][nH]c2=O)CC1(C)O` (stereo unspecified) was “inactive”; that for `Cc1ccc2c(c1)c1ncn(CCC3=CCCCC3)c(=O)c1n2C` was “inactive”.
As for `CCOC(=O)CNC(=O)CSc1nnnn1-c1cc(C)ccc1C`, the Potency result is “inactive”.
The result for `COCCn1c(C)cc(C(=O)CSc2ncnc3sc4c(c23)CCC4)c1C` reads 6.31 µM (active).
The value for `COc1ccc(C(=O)N/N=C(\C)CC(=O)Nc2ccc(Cl)cn2)cc1` was “inactive”; that for `O=C(OCc1ccccc1)c1ccc(O)cc1` was “inactive”; that for `Cc1nnc(C)c2c(C)n(N)c(C)c12` was “inactive”.
For `C/C(=N\OCC(=O)O)c1ccc(Cl)cc1`, the Potency entry is “inactive”.
As for `CCn1c(NCCc2ccc(OC)c(OC)c2)nc2c1c(=O)n(C)c(=O)n2C`, the Potency entry was “inactive”.
The result for `COC(C(=O)Nc1ccc(C(C)=O)cc1)c1ccccc1` (stereo unspecified) reads “inactive”; that for `O=c1c2ccccc2nc2n1C(CSc1ccc(F)cc1)CN2` (stereo unspecified), “inactive”; that for `O=C(Cc1ccc(Cl)c(Cl)c1)Nc1ccc(SC(F)F)cc1`, 12.6 µM (active).
The result for `COC(=O)c1cccc(NS(C)(=O)=O)c1` reads “inactive”; that for `COc1ccc(C(C)=O)cc1COc1ccc(Cl)c(C)c1`, “inactive”.
As for `O=C(CSc1nc2ccccc2c(=O)n1CCCO)N1CCc2ccccc21`, the Potency entry was “inactive”.
As for `O=C(Nc1ccc(Cl)cc1)Nc1ccc(C(=O)N2CCOCC2)cc1`, the Potency result was “inactive”.
Consider `Cc1cccc(C)c1NC(=O)NC1=CCCN1C`, for which the Potency entry is “inactive”.
Regarding `O=C(CN1C(=O)c2cccc3cccc(c23)C1=O)N1CCCCC1`, the Potency result is “inactive”.
On to `Clc1cccc(-c2nc(NCC3CCCO3)c3ccccc3n2)c1` (stereo unspecified), for which the Potency entry was “inactive”.
Turning to `Cn1c(=O)n(C)c(=O)n(CC(=O)N2CCCCC2)c1=O`, the Potency was 3.55 µM (active).
The value for `Cc1cc(C(=O)CSc2nc(N)cc(=O)[nH]2)c(C)n1Cc1ccco1` was “inactive”.
Consider `Cn1c(SCC(=O)N2CCCc3ccccc32)nc2ccccc2c1=O`, for which the Potency is 7.94 µM (active).
The value for `O=C(c1ccccc1-c1ccccc1)N1CCOCC1` was “inactive”; that for `CCN(CCNC(=O)C1=C(C)C(=O)OC12CCC(C)CC2)c1ccccc1` (stereo unspecified) was “inactive”; that for `C/[N+]([O-])=C\c1ccc([N+](=O)[O-])o1` was “inactive”.
With `Cn1nc(C(F)(F)F)c(C(=O)Nc2cccc(C(F)(F)F)c2)c1SCc1ccc(Cl)cc1`, the Potency is 12.6 µM (active).
The result for `CCOc1ccc(-n2c(O)c(/C=N/Nc3nnc(C)c(=O)[nH]3)c3ccccc3c2=O)cc1` reads “inactive”.
The result for `c1ccc(-c2nnc(N3CCOCC3)c3ccccc23)cc1` reads “inactive”.
The result for `Cc1onc(-c2ccccc2)c1C(=O)N1CCOCC1` reads “inactive”.
In the case of `O=S(=O)(Nc1ccc(OC(F)(F)F)cc1)c1cccc2nonc12`, the Potency result was “inactive”.
In the case of `CCOC(=O)CSc1nnc(NC(=O)c2cccc(S(=O)(=O)N3CCCC3)c2)s1`, the Potency is 1 µM (active).
